Calls of active or inactive are those of the source. Rule for the calls: active = hit-call score of the fitted dose curve at least 0.9, where 1 is the maximum; inactive = score below 0.9.

The values that follow come from PubChem BioAssay (EPA / NIEHS).

The nature of the assay: ATG_NRF2_ARE_CIS: Attagene CIS-FACTORIAL HepG2 Assay for human Nuclear Factor Erythroid 2 Related Factor 2 (NFR2) response to Antioxidant Response Elements (ARE) (AID 2282992). Conditions: HepG2 Attagene ARE/NRF2 reporter, transcription factor activity; actives raise or lower the signal. Here is the method: ATG_CIS is a cell-based, multiplexed-readout assay that uses HepG2, a human liver cell line, with measurements taken at 24 hours after chemical dosing in a 24-well plate.ATG_NRF2_ARE_CIS is one of 52 assay component(s) measured or calculated from the ATG_CIS assay. It is designed to make measurements of mRNA induction, a form of inducible reporter, as detected with fluorescence intensity signals by Reverse transcription polymerase chain reaction (RT-PCR) and Capillary electrophoresis technology.Data from the assay component ATG_NRF2_ARE_CIS was analyzed into 1 assay endpoint. This assay endpoint, ATG_NRF2_ARE_CIS, was analyzed with bidirectional fitting relative to DMSO as the negative control and baseline of activity. Using a type of inducible reporter, measures of mRNA for gain or loss-of-signal activity can be used to understand the reporter gene at the transcription factor-level as they relate to the gene NFE2L2. Furthermore, this assay endpoint can be referred to as a primary readout, because this assay has produced multiple assay endpoints where this one serves a reporter gene function. To generalize the intended target to other relatable targets, this assay endpoint is annotated to the dna binding intended target family, where the subfamily is basic leucine zipper.
Human liver HepG2 cells are transiently transfected with multiple reporter transcription units (MRTUs) in 6-well plates using FuGene 6 reagent (Roche; 3 ml FuGene/1 mg DNA). The MRTU constructs are regulated by a cis-regulating element (promoter). […] A major difference between the CIS and TRANS system is that in CIS activities of endogenous TFs are measured, whereas the TRANS assay evaluates changes in activities of exogenous, chimeric NR-Gal4 proteins. […] At the end of 24 hour incubation, total RNA was isolated using TriZol reagent (Invitrogen). The isolated RNA is then reverse-transcribed using oligo(dT) primer and Mo-MLV reverse transcriptase (Invitrogen) with DNAse I (Ambion) treatment for 30 min. The one-tenth of the produced cDNA was amplified by PCR using Taq DNA polymerase (Invitrogen) and two reporter sequence-specific primers. The PCR products were fluorescently labeled by primer extension with 6-arboxyfluorescein (6-FAM) 5'-labeled reporter sequence-specific primer (2 min at 95 C, 20 s at 68 C and 10 min at 72 C) and these products were digested with 5U of HpaI (New England Biolabs) for 2h at 37 C. The fragments were purified using Qiaquick PCR columns (Qiagen), analyzed on an ABI 3130xL genetic analyzer (Applied Biosystems) with peak positions identified by using a set of X-rhodamine (ROX)-labeled MapMarker1000 molecular weight standards (BioVentures). The raw capillary electrophoresis data was processed using Attagraph software (Attagene).
In general, AC50 refers to the concentration giving half of the maximal activity seen. Consider `CCCCCCCCCCCCCC(=O)O`, for which the concentration at half-maximal activity (AC50) was 65.5 µM (active). With `CN(C)C(=N)N=C(N)N`, the call was inactive. On the same count and under the same terms, to `CC1=CCC(O)(C(C)C)CC1` (stereo not given) belongs “inactive”; to `OCCOc1cccc(OCCO)c1`, “inactive”; to `O=C(O)c1cccc(C(F)(F)F)c1`, “inactive”. `C[C@H]1C[C@@H]2[C@H]([C@@H](O)C[C@@]3(C)[C@H]2CC[C@]3(O)C(=O)CO)[C@@]2(C)C=CC(=O)C=C12`: the AC50 was 26.7 µM (active). Turning to `Nc1cc([N+](=O)[O-])ccc1Cl`, the AC50 was 62.5 µM (active). The same measure, in the same setting: the result for `CC1COc2ccccc2N1C(=O)C(Cl)Cl` (stereo not given) reads 6.61 µM (active); that for `CCCCCCCCCCCCOCCO`, 54 µM (active). With `O=C[C@H](O)[C@H](O)[C@H](O)CO`, the outcome was inactive. Still for that read-out and setting: to `C[C@]12CC[C@H]3[C@@H](CCC4=CC(=O)CC[C@@]43C)[C@@H]1CC[C@@H]2C(=O)CO` belongs “inactive”; to `OCCCCCO`, “inactive”. Regarding `CCC(=O)OCCC(C)CCC=C(C)C` (stereo not given), the AC50 is 63.9 µM (active). `CC(C)=CCCC(C)=CCCC(C)=CCO`: the AC50 was 18.8 µM (active).

As for `Cc1ccc(C(C)C)cc1O`, the outcome was inactive. Still for that read-out and setting: to `CNC[C@H](O)c1cccc(O)c1` belongs “inactive”; to `O=C1NC(=O)c2ccccc21`, “inactive”; to `COc1nc(C)nc(N)n1`, “inactive”. Same read-out and setting: to `CCCCCCCCCCCCCCCC(=O)O` belongs “inactive”. With `CSc1nc(NC2CC2)nc(NC(C)(C)C)n1`, the AC50 was 12.1 µM (active). Turning to `CCCc1ccccc1O`, the compound was classed as inactive. Still for that read-out and setting: to `COc1ccc(NC(=O)CC(C)=O)cc1` belongs “inactive”. Same read-out and setting: to `CC(=O)[O][Al][O]C(C)=O` belongs “inactive”; to `CCCCCC(CO)CCC` (stereo not given), “inactive”. For `C=CC(=O)OCC(O)COc1ccccc1` (stereo not given), the AC50 was 26.2 µM (active). For the compound `CN1Cc2c(N)cccc2C(c2ccccc2)C1` (stereo not given), the result was inactive. The same measure, in the same setting: to `CC(=O)Nc1ccc(C)cc1C` belongs “inactive”; to `O=C=NC1CCC(CC2CCC(N=C=O)CC2)CC1` (stereo not given), “inactive”; to `COc1cc2ncnc(Nc3cccc(Cl)c3)c2cc1OC`, “inactive”.

With `CC(C)c1ccc(C(C)C)cc1`, the AC50 was 162 µM (active). Still for that read-out and setting: to `COc1ccnc(CS(=O)c2nc3cc(OC(F)F)ccc3[nH]2)c1OC` (stereo not given) belongs 59.4 µM (active). `C=C(C)C1CCC(C)CC1O` (stereo not given): the outcome was inactive. The same measure, in the same setting: the result for `CCCCCCCCCC=O` reads “inactive”; that for `c1ccc(CCCc2ccccn2)cc1`, “inactive”.

As to `CC1CCC(C(C)CS)CC1S` (stereo not given), the AC50 is 33.4 µM (active).

As for `CC(C)(C)NC(N)=O`, the compound was classed as inactive. Still for that read-out and setting: the result for `CCCC[n+]1ccccc1` reads “inactive”; that for `CC1=CC(=O)NS(=O)(=O)O1`, “inactive”. With `CCCCC(CC)COC(=O)/C=C\C(=O)OCC(CC)CCCC` (stereo not given), the AC50 is 9.08 µM (active). For `Nc1ccc(S(N)(=O)=O)cc1`, the outcome was inactive.
